Assay results from PubChem BioAssay (NCATS).
Records with an inconclusive call do not appear. Active and inactive are the calls of the source. Unless noted, calls come from the whole dose curve; as a rule, active = well fitted curve in the direction sought with a large enough effect; inconclusive = small, poorly fitted or top-dose-only effect, or another doubt; inactive = no such curve, though single readings can be large; an effect the other way counts as inactive or inconclusive.

Assays:
[1] = qHTS to identify inhibitors of the type 1 interferon - major histocompatibility complex class I in skeletal muscle: primary screen against the NCATS LOPAC collection (AID 1347405)
How it was run: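 CRISPR-engineered immortalized human myoblasts (C25cl48) with HiBiT fused to endogenous HLA-B*08:01, stimulated with 4 ng/ml IFN-beta. LOPAC compounds tested as a 7-point 1:4.3 titration (top 46 uM final), 24 h at 37 C; lytic HiBiT luminescence read.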

[2] = qHTS to identify inhibitors of the type 1 interferon - major histocompatibility complex class I in skeletal muscle: primary screen against the NCATS Pharmaceutical Collection (AID 1347407)
How it was run: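 HLA-B HiBiT myoblasts, dexamethasone-free growth medium + 4 ng/ml IFN-b; compounds pinned 1 h after seeding, […] from 46 uM; 24 h, 37 C, 5% CO2; lytic HiBiT detection, 10 min RT, luminescence.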

[3] = qHTS for inhibitors of adenylyl cyclases using a fission yeast platform: a pilot screen against the NCATS LOPAC library (AID 1347410)
How it was run: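 Read-out: fbp1-GFP fluorescence by laser scanning cytometry (488 nm laser), a gain of signal when AC/cAMP-PKA signalling is inhibited. Strain CHP2027 expressing AC9, GNAS and PDE4D2; compounds at up to 57 µM; 18 h, 30C.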

[4] = target: Protein phosphatase 1D (Homo sapiens) (UniProt O15297); test: Rhodamine-PBP qHTS Assay for Modulators of WT P53-Induced Phosphatase 1 (WIP1) (AID 1347425)
Protein phosphatase 1D (Homo sapiens), sequence (O15297 whole entry, looked up): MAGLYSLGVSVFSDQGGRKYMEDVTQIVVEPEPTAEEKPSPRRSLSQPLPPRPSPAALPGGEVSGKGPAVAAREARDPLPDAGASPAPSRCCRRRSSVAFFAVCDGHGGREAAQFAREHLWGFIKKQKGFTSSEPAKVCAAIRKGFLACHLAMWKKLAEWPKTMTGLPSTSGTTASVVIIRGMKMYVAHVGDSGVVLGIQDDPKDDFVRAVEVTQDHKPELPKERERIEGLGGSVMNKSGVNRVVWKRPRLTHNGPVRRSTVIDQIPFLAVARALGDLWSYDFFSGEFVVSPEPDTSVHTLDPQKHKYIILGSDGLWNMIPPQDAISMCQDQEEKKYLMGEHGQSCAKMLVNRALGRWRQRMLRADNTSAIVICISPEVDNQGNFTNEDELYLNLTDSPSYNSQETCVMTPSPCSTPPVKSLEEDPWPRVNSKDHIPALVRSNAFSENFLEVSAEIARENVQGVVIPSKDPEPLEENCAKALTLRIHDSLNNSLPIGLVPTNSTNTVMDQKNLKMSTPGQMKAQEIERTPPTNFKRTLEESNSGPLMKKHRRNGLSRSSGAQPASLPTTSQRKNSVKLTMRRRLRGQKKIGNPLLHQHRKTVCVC
How it was run: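 Read-out: Rhodamine-PBP fluorescence (ex 525/em 598 nm) for released Pi, read each minute for 11 min after adding 10 uM VEPPL-pS-QETFS; signal taken as f1 minus pre-substrate f0. Enzyme 5 nM WIP1 with 1 hr room-temperature compound preincubation.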

[5] = Validation qHTS assay for inhibitors of Activation Induced Cytidine Deaminase (AID): UDG Counterscreen signal (AID 1347427)
How it was run: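 Counterscreen read of UDG activity (2 U/mL, 4/3x) in the FRET deamination format with AID (1 uM, 4/3x), DJC20/DJC23 substrates (250 nM, 4x), 4 h at room temperature. NaOH stop, fluorescence at 560 ex/665 em.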

[6] = target: Single-stranded DNA cytosine deaminase (Homo sapiens) (UniProt Q9GZX7); test: Validation qHTS assay for inhibitors of Activation Induced Cytidine Deaminase (AID): AID signal (AID 1347429)
Single-stranded DNA cytosine deaminase (Homo sapiens), sequence (Q9GZX7 whole entry, looked up): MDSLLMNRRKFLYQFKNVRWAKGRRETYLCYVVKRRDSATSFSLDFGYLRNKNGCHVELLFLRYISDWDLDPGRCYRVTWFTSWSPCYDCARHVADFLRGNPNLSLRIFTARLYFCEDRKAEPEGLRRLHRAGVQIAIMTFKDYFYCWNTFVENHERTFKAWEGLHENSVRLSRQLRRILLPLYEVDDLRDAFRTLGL
How it was run: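 FRET deamination assay: 1 uM AID (4/3x stock) with UDG, compound up to 114 uM, then 250 nM DJC20/DJC23 substrate (4x stock) for 4 hr at room temperature. NaOH added, 30 min; fluorescence read 540/590 nm.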

[7] = Primary qHTS for inhibitors of SARS-S pseudo-typed particle cell entry (AID 1479145; calls by dose curve)
[8] = qHTS to identify inhibitors of the type 1 interferon - major histocompatibility complex class I in skeletal muscle: primary screen against the NCATS Mechanism Interrogation Plate v5.0 (MIPE) Libary (AID 1347411)
How it was run: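 Immortalized human myoblasts (C25cl48) with HiBit knocked into endogenous HLA-B*08:01 were stimulated with 4 ng/ml IFN-beta and given compounds in 11-point 1:3 titration from 46 uM. After 24 h at 37 C, lytic HiBiT luminescence was read.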

[9] = target: Protein phosphatase 1D (Homo sapiens) (UniProt O15297); test: RapidFire Mass Spectrometry qHTS Assay for Modulators of WT P53-Induced Phosphatase 1 (WIP1) (AID 1347424)
How it was run: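 10 nM WIP1 + cpd, 1 h RT; + 2 uM VEPPL-pS-QETFS, 5 min RT; stop 0.5% formic acid; labelled product standard 1 uM; RapidFire MS. Buffer 50 mM Tris pH 7.5, 30 mM MgCl2, 1 mM TCEP.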

[10] = Primary qHTS for Huh7 cytotoxicity: counterscreen for inhibitors of MERS-S pseudotyped particle cell entry (AID 1479147; calls by dose curve)
[11] = qHTS for Activators of p53 Stress Response Pathway screened against the NCATS CANVASS Library (AID 1347388)
How it was run: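 Beta-lactamase reporter driven by p53 response elements in HCT-116 cells, read as the 460 nm/530 nm emission ratio after CCF4 loading, following 16 h of exposure to an 11-point series. Cell viability was measured in the same wells by CellTiter-Glo luminescence.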

[12] = qHTS assay for small molecule disruptors of mitochondrial membrane potential screened against the NCATS CANVASS Library (AID 1347389)
How it was run: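 HepG2 cells (2,000/well) plated overnight, then exposed to compounds in 11-point qHTS series for 1 h at 37C before 30 min Mito-MPS dye; depolarization read as fall in red aggregate (590 nm) to green monomer (535 nm) fluorescence.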

[13] = qHTS for activators of Nrf2/ARE signaling pathway screened against the NCATS CANVASS Library (AID 1347391)
How it was run: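 ARE-bla HepG2 beta-lactamase reporter cells exposed to compounds for 16 h at 37C; CCF4 substrate 2 h, fluorescence at ex 405 nm, em 460/530 nm. Viability by CellTiter-Glo luminescence.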

[14] = qHTS for activators of dead-cell proteases activity screened against the NCATS CANVASS Library (AID 1347392)
How it was run: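 Compounds are pin-transferred onto attached HepG2 cells, giving 11 final concentrations. After 5 h at 37C, AAF-aminoluciferin reagent is added and luminescence is recorded at room temperature.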

[15] = qHTS for inhibitors of ER calcium dysfunction: SERCaMP assay screened against the NCATS CANVASS Library (AID 1347393)
How it was run: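 Thapsigargin-induced ER calcium depletion drives GLuc-SERCaMP secretion from SH-SY5Y cells; compounds given 16 h beforehand were scored by lowered coelenterazine luminescence after 4 h challenge.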

[16] = Vero-766 cells viability qHTS against the NCATS CANVASS Library: Counterscreen for Zika virus inhibition assay (AID 1347394)
How it was run: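 CellTiter-Glo luminescence, lower signal indicating cytotoxicity. Vero 766 cells without Zika virus, 1000 cells/well, plated overnight, then treated 72 h at 37C across an 11-point series.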

[17] = qHTS for inhibitors of Wild type Zika virus screened against the NCATS CANVASS Library (AID 1347396)
How it was run: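 Vero 766 cells, 1000/well, o/n attach; cpds pin-transferred (11-pt qHTS); WT Zika added; 72 h, 37C, 5% CO2; CellTiter Glo lumi. Uninfected + vehicle = 100% inhibition.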

[18] = Viability qHTS for inhibitors of the SERCaMP assay screened against the NCATS CANVASS Library (AID 1347400)
How it was run: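 SH-SY5Y-GLuc SERCaMP MJH297-derived cells, 1000/well, plated 4 h, then exposed to compounds in an 11-point qHTS series for 48 h at 37C. Viability read as CellTiter-Glo luminescence.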

[19] = Redox Reaction Profiling qHTS: Assay Interference Panel against the NCATS CANVASS Library (AID 1347401)
How it was run: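 Cell-free redox surrogate: 5 uM resazurin + 200 uM DTT, 50 mM HEPES pH 7.3/50 mM NaCl; cpds pinned, 11-pt qHTS; Ex525/Em598 read t0 and t=15 min, dark.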

[20] = qHTS for inhibitors of Rabies Virus screened against the NCATS CANVASS Library (AID 1347402; calls by dose curve)

Measured: Potency

CC(CCc1ccccc1)NC(C)C(O)c1ccc(O)cc1 (stereo not drawn)
inactive: [1] | [2] | [3] | [4] | [5] | [6] | [7]

NN=C(N)N
inactive: [1] | [2] | [3] | [8] | [9] | [4] | [5] | [6]

COc1ccccc1N1CCNCC1
inactive: [1] | [2] | [3] | [4] | [5] | [6]

CN1C[C@H](CNC(=O)OCc2ccccc2)C[C@@H]2c3cccc4c3c(cn4C)C[C@H]21
inactive: [1] | [2] | [3] | [9] | [4] | [5] | [6]

CC(=O)[C@H]1CC[C@H]2[C@@H]3CC[C@H]4C[C@H](O)CC[C@]4(C)[C@H]3C(=O)C[C@]12C
inactive: [1] | [2] | [3] | [4] | [5] | [6]

CC[C@@H](CO)NC(=O)[C@@H]1C=C2c3cccc4[nH]cc(c34)C[C@H]2N(C)C1
inactive: [1] | [2] | [3] | [9] | [4] | [5] | [6] | [7] | [10]

COc1ccc(C(CN(C)C)C2(O)CCCCC2)cc1 (stereo not drawn)
inactive: [1] | [2] | [3] | [9] | [4] | [5] | [6] | [7] | [10]

c1ccc2c(c1)OCC(C1=NCCN1)O2 (stereo not drawn)
inactive: [2] | [3] | [9] | [4] | [5] | [6]

C[C@]12CCC(=O)C(O)=C1CC[C@@H]1[C@@H]2CC[C@]2(C)C(=O)CC[C@@H]12
inactive: [2] | [8] | [4] | [5] | [6]

CCCN1CCC[C@@H]2Cc3[nH]ncc3C[C@H]21
inactive: [1] | [2] | [3] | [4] | [5] | [6]

Nc1ccncc1
inactive: [1] | [2] | [3] | [4] | [5] | [6] | [7] | [10]

CC(O)(CS(=O)(=O)c1ccc(F)cc1)C(=O)Nc1ccc(C#N)c(C(F)(F)F)c1 (stereo not drawn)
inactive: [1] | [3] | [8]

O=c1[nH]c2ccccc2n1CCCN1CCC(n2c(=O)[nH]c3cc(Cl)ccc32)CC1
inactive: [2] | [3] | [8] | [4] | [5] | [6]

Cn1c(CCCC(=O)O)nc2cc(N(CCCl)CCCl)ccc21
inactive: [1] | [2] | [3] | [8] | [4] | [10]

O=c1oc2ccccc2c(O)c1C(CC(O)c1ccc(-c2ccc(Br)cc2)cc1)c1ccccc1 (stereo not drawn)
inactive: [2]

Cc1cccc(C)c1NC(=O)CN1CCCC1=O
inactive: [1] | [2] | [3] | [8] | [9] | [4] | [5] | [6]

NCC(O)c1ccc(O)cc1 (stereo not drawn)
not listed: [8]
inactive: all other assays above

CC(=O)[C@H]1CC[C@H]2[C@@H]3CC[C@H]4C[C@](C)(O)CC[C@]4(C)[C@H]3CC[C@]12C
inactive: [1] | [2] | [3] | [9] | [4] | [5] | [6]

CCC1(C2=NCCN2)Cc2ccccc2O1 (stereo not drawn)
inactive: [1] | [2] | [3] | [9] | [4] | [5] | [6]

N[C@@H](Cc1ccc(N(CCCl)CCCl)cc1)C(=O)O
inactive: [2] | [8] | [9] | [4] | [10]
active: [7] 31.6 µM

NCCc1cc(O)c(O)cc1O
inactive: [2]

NP(N)(=O)NC(=O)c1ccc(F)cc1
inactive: [2]

Cc1ccc(S(=O)(=O)N[C@@H](CCCCN)C(=O)CCl)cc1
inactive: [1] | [2] | [3] | [4] | [5] | [6]

N#CC(C#N)=Cc1ccc(O)c(O)c1
inactive: [1] | [2] | [3] | [9] | [4] | [5] | [6]

N[C@@H]1C[C@H]1c1ccccc1
inactive: [2] | [8] | [4] | [7] | [10]

Cc1cccc(C)c1NC1=NCCCS1
inactive: [1] | [2] | [3] | [9] | [4] | [5] | [6] | [10]

NCC1(CC(=O)O)CCCCC1
inactive: [1] | [2] | [3] | [8] | [9] | [4] | [5] | [6] | [7] | [10]
